The record followed here is PubChem BioAssay (Tox21).

Each structure is given as a SMILES string. Results filed as inconclusive are left out. The source made the active and inactive calls. Unless noted, calls follow the shape of the dose curve; as a rule, active = well fitted curve in the direction sought with a large enough effect in the repeat runs; inconclusive = weak or mixed curves; inactive = no such curve, though single readings can be large; an effect the other way counts as inactive or inconclusive.

Experiment [1] can be described thus: qHTS assay to identify small molecule agonists of the vitamin D receptor (VDR) signaling pathway - cell viability counter screen (AID 743224). Also: nearly all actives have a fitted effect of over 50% in size. Also: potency is read from the fitted curve at half-maximal effect. The essentials:
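Luminescence from CellTiter-Glo, read after 30 min at room temperature, reports viability of VDR-bla cells treated with compounds for 16 h at 37C in the wells used for the beta-lactamase FRET read.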
A general note: In qHTS, concentration-response curves come from the screen itself.

Experiment [2] is described as follows: qHTS assay to identify small molecule antagonists of the vitamin D receptor (VDR) signaling pathway - cell viability counter screen (AID 743225). Also: nearly all actives have a fitted effect of over 50% in size. In a few lines: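 Luminescent cell viability (CellTiter-Glo) in VDR-bla HEK 293T cells after 16 h compound exposure at 37C in the presence of 3 nM final 1-alpha,25-dihydroxy vitamin D3.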
A short description of experiment [3]: qHTS assay to identify small molecule agonists of the NFkB signaling pathway (AID 1159509; active = well fitted curve in the direction sought with a large enough effect in the signal ratio in the repeat runs, not every such curve was filed as active; the % refers to the signal ratio; also: series mostly up to about 61 µM). The essentials:
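After overnight attachment, reporter cells received test compounds, DMSO or positive controls and were incubated 5 hr at 37 C. FRET substrate was then added for 1.5 hr at room temperature before dual-emission fluorescence reading.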

Experiment [4] can be described thus: qHTS assay to identify small molecule agonists of the NFkB signaling pathway - cell viability counter screen (AID 1159515; calls by dose curve; also: series mostly up to about 61 µM; nearly all actives have a fitted effect of over 55% in size). In a few lines: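 Luminescence from CellTiter-Glo (30 min, room temperature) gives viability, measured in the same wells as the beta-lactamase reporter read. Cells were NFkB-bla ME-180, 2,000 per well, treated 5 hr with compounds.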
Experiment [5] can be described thus: qHTS assay to identify small molecule agonists of the endoplasmic reticulum stress response signaling pathway - cell viability counter screen (AID 1159517; calls by dose curve;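 also: HeLa cells carrying an ER stress response element beta-lactamase reporter; series mostly up to about 61 µM; nearly all actives have a fitted effect of over 50% in size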). The essentials: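 Luminescence readout: CellTiter-Glo, 30 min RT, same wells as the ESRE-bla reporter read. HeLa ESRE-bla, 1,500 cells/well, o/n 37 C; cpd 5 hr 37 C/5% CO2.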
Experiment [6] in a line: qHTS assay to identify small molecule antagonists of the retinoid-related orphan receptor gamma (ROR-gamma) signaling pathway - cell viability counter screen (AID 1159520). Also: nearly all actives have a fitted effect of over 50% in size. The essentials:
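Tet-on ROR gamma CHO cells (1,000/well) were plated 4 hr, given compounds in DMSO for 2 hr at 37 C, then induced with 1 uM final doxycycline for 16 hr. Viability was read as ATP by CellTiter-Glo luminescence after 30 min.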

Experiment [7] has as its target Nuclear receptor ROR-gamma (Homo sapiens) (UniProt P51449). Description: qHTS assay to identify small molecule antagonists of the retinoid-related orphan receptor gamma (ROR-gamma) signaling pathway (AID 1159521; also: nearly all actives have a fitted effect of over 50% in size; also: potency is read from the fitted curve at half-maximal effect). The essentials:
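CHO cells expressing RORγ under a TET-on promoter, luciferase under RORE control. Dox 1 uM final, 16 h; compounds added 2 h prior. Luminescence decrease measured.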

Experiment [8] can be described thus: qHTS assay to identify small molecule agonists of the AP-1 signaling pathway - cell viability counter screen (AID 1159525; calls by dose curve; also: nearly all actives have a fitted effect of over 55% in size). The essentials:
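ME-180 AP-1-bla, 2500 cells/well, Opti-MEM + 0.5% dialyzed FBS; overnight 37 °C; cpd 15-pt titration, 5 h 37 °C; CellTiter-Glo 30 min RT; luminescence read; normalised to TOAB and DMSO controls.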

Experiment [9] can be described thus: qHTS assay to identify small molecule agonists of the AP-1 signaling pathway (AID 1159526; calls by dose curve).
Experiment [10] is described as follows: qHTS assay to identify small molecule agonists of the RXR signaling pathway - cell viability counter screen (AID 1159529). In a few lines: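 Same-well viability check after the LiveBLAzer FRET read: CellTiter-Glo added, luminescence measured after 30 min at room temperature. Reporter HEK 293T cells had been treated with compounds for 16 hr following a 5 hr preincubation.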

A short description of experiment [11]: qHTS assay to identify small molecule antagonists of the retinoid acid receptor (RAR) signaling pathway - cell viability counter screen (AID 1159551). Also: nearly all actives have a fitted effect of over 35% in size. In a few lines:
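Luminescent ATP quantitation (CellTiter-Glo) gave cell viability in C3RL4 cells exposed to test chemicals for 6 h at 37 C alongside 1 uM final retinol.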

Experiment [12] in a line: qHTS assay to identify small molecule agonists of the retinoic acid receptor (RAR) signaling pathway (AID 1159553). In a few lines: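 Luminescence from a RARE-driven luciferase reporter in C3RL4 cells served as the read-out, measured after 30 min with detection reagent at room temperature. Compounds in DMSO were applied for 6 hr at 37 C following overnight seeding.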
Experiment [13] can be described thus: qHTS assay to identify small molecule agonists of the endoplasmic reticulum stress response signaling pathway (AID 1159516; active = well fitted activation curve with a large enough effect in the signal ratio in the repeat runs, not every such curve was filed as active; the % refers to the signal ratio). In a few lines:
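Read-out is beta-lactamase cleavage of a FRET substrate (405 nm excitation; 460 and 530 nm emissions) in ESRE-bla HeLa cells after a 5 hr compound exposure at 37 C. Substrate incubation ran 2 hr at room temperature.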

Experiment [14] is described as follows: qHTS assay to identify small molecule antagonists of the estrogen related receptor (ERR) signaling pathway - cell viability counter screen (AID 1224818).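 Also: series mostly up to about 46 µM; viability measured after 17.5 h of compound exposure.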 The essentials:
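Multiplexed counter screen to separate cytotoxic compounds from true ERR modulators. ERR cells received DMSO-dissolved compounds after a 6 h pre-incubation, were exposed 17.5 h at 37 C, then assayed with CellTiter-Fluor fluorescence.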

A short description of experiment [15]: qHTS assay to identify small molecule antagonists of the estrogen related receptor (ERR) signaling pathway (AID 1224819). In a few lines: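 Seed ERR cells 2,000/well; rest 6 h at 37 C/5% CO2; pin compounds in DMSO; incubate 18 h at 37 C; add One-Glo; wait 30 min at room temperature; measure luminescence.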
The nature of experiment [16]: qHTS assay to identify small molecule agonists of the estrogen related receptor (ERR) signaling pathway (AID 1224820). The essentials:
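Quantitative HTS of the LOPAC library used NTP ERR reporter cells treated 18 h at 37 C. Signal is luminescence after One-Glo addition and a 30 min room-temperature incubation.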

The test system of experiment [17] is estrogen-related receptor alpha (ERRalpha) with PGC-1alpha coactivator, human. The experiment is described as follows: qHTS assay to identify small molecule antagonists of the estrogen related receptor signaling pathway with the pleiotropic PPARgamma coactivator (PGC) (AID 1224821; calls by dose curve). In a few lines:
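Quantitative HTS for antagonism: PGC/ERR cells received compounds after 6 h attachment and were incubated 18 h at 37 C, with luminescence (One-Glo) as the endpoint.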

The nature of experiment [18]: qHTS assay to identify small molecule antagonists of the estrogen related receptor signaling pathway with the pleiotropic PPARgamma coactivator (PGC) cell viability counter screen (AID 1224822;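 also: potency is read from the fitted curve at half-maximal effect; viability read after 17.5 h compound exposure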). The essentials:
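Cells: PGC/ERR, 2,000/well, 1536-well format. Pre-incubation 6 h, 37 C/5% CO2. Compound exposure 17.5 h, 37 C. Detection: CellTiter-Fluor, 30 min, fluorescence.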

Experiment [19] has as its target Retinoic acid receptor RXR-alpha (Homo sapiens) (UniProt P19793). Description: qHTS assay to identify small molecule agonists of the RXR signaling pathway (AID 1159527; calls by dose curve; also: nearly all actives have a fitted effect of over 35% in size). The essentials:
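Beta-lactamase reporter assay, agonist format. Engineered HEK 293T line, charcoal-stripped FBS at 2%, overnight (16 hr) exposure, fluorescence at 460 and 530 nm after 405 nm excitation.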

Experiment [20] in a line: qHTS assay to identify small molecule antagonists of the retinoic acid receptor (RAR) signaling pathway (AID 1159552; also: nearly all actives have a fitted effect of over 50% in size). The essentials: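 Readout: luciferase luminescence, 30 min post-reagent at RT. Setup: C3RL4 RARE reporter cells, compounds plus retinol 1 uM final, 6 hr incubation at 37 C and 5% CO2.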

Sequence of Retinoic acid receptor RXR-alpha (Homo sapiens) (P19793 whole entry, looked up): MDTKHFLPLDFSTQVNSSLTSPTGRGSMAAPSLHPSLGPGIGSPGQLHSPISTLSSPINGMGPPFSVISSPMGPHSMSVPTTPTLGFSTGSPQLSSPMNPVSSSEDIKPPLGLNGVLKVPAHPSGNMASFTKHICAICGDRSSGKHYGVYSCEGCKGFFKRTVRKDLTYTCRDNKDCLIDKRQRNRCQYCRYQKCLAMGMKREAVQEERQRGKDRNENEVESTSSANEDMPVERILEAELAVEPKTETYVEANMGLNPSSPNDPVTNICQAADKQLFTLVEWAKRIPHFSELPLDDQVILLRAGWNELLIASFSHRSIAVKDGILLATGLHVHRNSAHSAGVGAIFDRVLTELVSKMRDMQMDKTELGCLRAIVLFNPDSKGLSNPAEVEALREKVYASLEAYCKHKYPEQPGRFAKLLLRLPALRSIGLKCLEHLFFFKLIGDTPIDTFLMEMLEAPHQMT

In the case of `O=Cc1ccc2c(c1)OCO2`, the Potency result in experiment [1], in experiment [2], in [4], in [5], in [6] and in [7] was “inactive” in each case. Also, the Potency result in [8], in experiment [10], in experiment [11] and in experiment [12] was “inactive” each time. In addition, the molecule was called inactive in experiment [3] and in [9].
For `COP(=S)(Oc1cc(Cl)c(Br)cc1Cl)c1ccccc1` (stereo not drawn), the Potency in experiment [1] is 38.9 µM (active). Besides, the Potency entry in [2], in experiment [4], in experiment [8], in [11] and in [12] was “inactive” in each case. Further, the molecule was classed as inactive in experiment [3] and in experiment [13].
Consider `NC(=O)CI`, for which the Potency entry in experiment [1], in experiment [4], in [8], in [11] and in [12] was “inactive” each time. For the same molecule, the result in experiment [3], in [13], in experiment [14], in experiment [15] and in experiment [16] was inactive. For the same molecule, the Potency is 11.9 µM (active) in experiment [17] and 12.3 µM (active) in experiment [18].
In the case of `N#Cc1ccc(Cl)cc1`, the Potency entry in [1], in [2], in [4], in experiment [7], in experiment [8] and in experiment [19] was “inactive” each time. In addition, the Potency result in experiment [10], in experiment [11], in experiment [20] and in [12] was “inactive” in each case. Further, the molecule was called inactive in [3], in experiment [13] and in [9].
Regarding `Cc1ccccc1C(=O)Nc1cccc(OC(C)C)c1`, the Potency result in experiment [1], in experiment [4], in experiment [6] and in [11] was “inactive” throughout. The result in experiment [3], in experiment [13] and in experiment [9] was inactive.
In the case of `ClC=C(Cl)Cl`, the Potency entry in experiment [1], in [2], in [4], in experiment [5], in experiment [6] and in experiment [7] was “inactive” each time. For the same molecule, the Potency entry in experiment [8], in experiment [19], in experiment [10] and in experiment [11] was “inactive” in each case. Moreover, the molecule was classed as inactive in experiment [3] and in experiment [9].
As for `Clc1ccc(C2(Cn3cncn3)CC(Br)CO2)c(Cl)c1` (stereo not drawn), the Potency entry in experiment [1], in experiment [2], in experiment [4], in experiment [8], in experiment [10] and in experiment [11] was “inactive” throughout. The result in [3], in experiment [13] and in experiment [9] was inactive.
With `CCC(Cl)CCl` (stereo not drawn), the Potency result in experiment [1], in experiment [2], in experiment [4], in experiment [5], in experiment [6] and in experiment [7] was “inactive” each time. In addition, the Potency entry in [8], in experiment [19], in [10], in [11], in experiment [20] and in [12] was “inactive” throughout. Further, the molecule was classed as inactive in experiment [3] and in experiment [9].
`O=C(NCc1cccnc1)Nc1ccc([N+](=O)[O-])cc1`: the Potency result in experiment [1], in experiment [4], in [5], in experiment [6], in [7] and in experiment [8] was “inactive” throughout. In addition, the Potency entry in experiment [10], in [11], in experiment [20] and in experiment [12] was “inactive” throughout. For the same molecule, the outcome in experiment [3] and in experiment [9] was inactive.
For `[O-][Cl+]O`, the Potency entry in experiment [1], in experiment [2], in experiment [4], in experiment [5], in experiment [6] and in [7] was “inactive” throughout. For the same molecule, the Potency entry in experiment [8], in experiment [10], in [11], in experiment [20] and in [12] was “inactive” in each case. Besides, the call in experiment [3] and in experiment [9] was inactive.
`O=C(NC(=O)c1c(F)cccc1F)Nc1cc(Cl)c(Oc2ncc(C(F)(F)F)cc2Cl)c(Cl)c1`: the molecule was called inactive in experiment [3] and in experiment [13]. Also, the Potency entry in experiment [4], in [8], in [10] and in experiment [11] was “inactive” each time. Also, in experiment [7], the Potency was 20.8 µM (active).
For `COC(=O)C(Cl)C(=O)OC`, the Potency entry in [1], in [2], in experiment [4], in [5], in experiment [6] and in experiment [7] was “inactive” throughout. The Potency entry in [8], in experiment [19], in experiment [10], in experiment [11], in experiment [20] and in [12] was “inactive” throughout. In addition, the molecule was called inactive in experiment [3] and in [9].
